CYP2C9 activ: CYP2C9 (human) activation; P11712; recombinant CYP2C9, luciferin-H conversion, luminescence; active compounds read high; factor 1 = untreated enzyme, 0 = blocked; AID 1024; actives 1.4% (n = 96,000); activation factor at 5 µM;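 active = activation factor of 2 or more for CYP2C9 at a 5 µM dose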;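 note: 0 = sulfaphenazole-blocked wells and 1 = vehicle-only wells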
Target sequence (P11712 whole entry, looked up): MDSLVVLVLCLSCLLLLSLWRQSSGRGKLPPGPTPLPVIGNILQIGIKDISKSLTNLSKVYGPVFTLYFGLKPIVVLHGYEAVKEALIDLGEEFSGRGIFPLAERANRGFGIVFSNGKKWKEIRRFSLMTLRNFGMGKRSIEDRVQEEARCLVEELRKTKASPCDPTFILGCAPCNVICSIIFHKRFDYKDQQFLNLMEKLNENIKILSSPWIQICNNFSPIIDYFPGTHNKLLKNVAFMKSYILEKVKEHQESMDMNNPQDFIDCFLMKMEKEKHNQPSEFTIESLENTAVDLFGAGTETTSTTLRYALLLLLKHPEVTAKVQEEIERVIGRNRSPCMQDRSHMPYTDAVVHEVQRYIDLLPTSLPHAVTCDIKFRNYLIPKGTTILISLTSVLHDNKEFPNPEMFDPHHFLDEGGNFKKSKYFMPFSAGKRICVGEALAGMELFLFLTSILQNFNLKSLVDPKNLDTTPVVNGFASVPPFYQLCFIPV
CYP2C9 inhib: human CYP2C9 inhibition | P11712 | actives 20% (n = 96,000) | AID 777 | inhibition, % at 5 µM | CYP2C9 Supersomes, luciferin-H conversion, luminescence;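 active = blocking of liver enzyme CYP2C9 beyond about 50% at 5 µM, limit read from the data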
CYP2C19 inhib: inhibitors of human CYP2C19; CYP2C19 Supersomes, luciferin-H EGE luminescence, 30 min; P33261; inhibition, % at 5 µM; actives 21% (n = 96,000);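 active = CYP2C19 inhibition above a set limit at 5 µM in the primary screen, cut at about 50% in these data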;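 note: plate controls were negative control wells for no effect and 2.5 mM tranylcypromine positive control for full effect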
CYP2C19 act: cytochrome P450 2C19 (human) activation; 96,000 tested, under 10 active; AID 1025; recombinant CYP2C19, luciferin-H EGE luminescence; active compounds read high; 0 = fully inhibited enzyme, 1 = untreated enzyme; activation factor at 5 µM; P33261;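 active = activation factor of at least 2 at 5 µM in the primary screen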;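 note: 0 = wells with 2.5 mM tranylcypromine and 1 = vehicle-only wells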
sEH act: soluble epoxide hydrolase (human) activation; P34913; purified human sEH enzymatic activity, activator screen; activation, % at 2 µM; actives 0.04% (n = 91,000); in the data active = activation above about 37%
sEH inhibitor: blocks human soluble epoxide hydrolase activity; P34913; recombinant human sEH enzymatic activity assay; inhibition, % at 2 µM; actives 0.34% (n = 91,000); in the data active = inhibition above about 80%
Active calls of the source: *; · = no result given. Hits are enriched below; roughly 27% of the tested compounds scored in any of these assays.

SMILES	CYP2C9 activ	CYP2C9 inhib	CYP2C19 inhib	CYP2C19 act	sEH act	sEH inhibitor
CCn1c(SCc2ccc(F)cc2)nnc1-c1nn(-c2ccccc2)ccc1=O	1.2	-21	-9	1.1	10	-11
CC(C(=O)Nc1ccc(S(=O)(=O)N2CCCC2)cc1)N1CCN(C(=O)c2ccco2)CC1 (stereo not drawn)	0.4	64*	13	0.9	-10	8
CCOc1ccccc1OCC(=O)Nc1nnc(C)s1	0.9	6	-5	1.1	·	·
COc1ccc(/C(O)=C2/C(=O)C(=O)N(CCN3CCOCC3)C2c2ccccn2)cc1 (stereo not drawn)	1.1	-6	-3	1	-1	-1
Cc1cc(/C=C2\SC(=Nc3ccccc3)NC2=O)c(C)n1-c1ccc(S(N)(=O)=O)cc1	0.4	60*	19	0.8	1	0
Cc1c(Cl)cccc1NC(=O)CN1CCC(C(O)(c2ccccc2)c2ccccc2)CC1	0.3	70*	1	1	7	-2
COc1ccc(NC(=O)C23CCC(C)(C(=O)C2)C3(C)C)cc1 (stereo not drawn)	1	2	8	0.9	1	-3
Cc1cccc(C)c1OCC(=O)N/N=C/c1cc2c(cc1[N+](=O)[O-])OCO2	0.6	36	48	0.5	-24	25
CCn1c(-c2ccccc2O)n[nH]c1=S	1	4	35	0.6	-4	3
COc1ccc(-c2noc(CSc3nc4ccccc4c(=O)n3-c3ccc(C)cc3)n2)cc1	0.3	66*	63*	0.4	15	-16
CCC(C)(C)NC(=O)C(C)OC(=O)c1nsc(Cl)c1Cl (stereo not drawn)	·	·	·	·	0	2
CCCCNC(=O)CCCn1c(=O)c2ccccc2n(CC(=O)NCCC2=CCCCC2)c1=O	0.3	72*	67*	0.3	-19	18
COc1cc(-c2nc(-c3cccc(C)c3)no2)cc(OC)c1OC	·	·	·	·	10	-6
Cc1ccc(NS(=O)(=O)c2cc(C(=O)NCc3ccccn3)ccc2Cl)cc1	0.5	55*	73*	0.3	3	-1
COc1ccc(NCc2n[nH]nc2-c2ccccc2)cc1Cl	0.1	86*	97*	0	-4	2
COC(=O)c1[nH]c2cccc(OC)c2c1NC(=O)CN1CC2(C)CC1CC(C)(C)C2 (stereo not drawn)	1	-1	2	1	2	-3
Cc1ccc(NC(=O)/C(=C\c2cccnc2)NC(=O)c2ccco2)cc1	0.9	10	6	0.9	-6	8
O=C(COc1ccccc1Cl)NC(=S)N1CCc2ccccc21	1.1	-10	6	0.9	13	-13
COc1ccc(NC(=O)N(CCC(C)C)C(C)c2ccccn2)c(OC)c1 (stereo not drawn)	0.7	28	29	0.7	-5	4
Cc1nn(C(C)c2nc(-c3ccccc3)no2)c(C)c1[N+](=O)[O-] (stereo not drawn)	0.6	39	37	0.6	6	-5
CCS(=O)(=O)Nc1ccc(C2=NN(C(=O)c3ccco3)C(c3ccc(C)cc3)C2)cc1 (stereo not drawn)	0.6	42	32	0.7	-10	12
C=CCNC(=O)C1CC(=O)N(c2ccc(OCC(=O)NCc3ccccc3)cc2)C1 (stereo not drawn)	0.8	19	-3	1	-2	1
Cc1sc2nc(C)n(/N=C/c3ccccc3)c(=O)c2c1C	1	-3	77*	0.2	38*	-42
O=S(=O)(NCCc1csc(-c2cccnc2)n1)c1ccc(Cl)s1	0.2	83*	80*	0.2	14	-10
Cc1cccc(Nc2nnc(SCc3cn4ccsc4n3)s2)c1	0.4	57*	74*	0.3	-6	6
SMILES	CYP2C9 activ	CYP2C9 inhib	CYP2C19 inhib	CYP2C19 act	sEH act	sEH inhibitor
CS(=O)(=O)N1CCN(c2ccc(NC(=O)c3ccc(-c4ccc(Cl)cc4)o3)cc2)CC1	0.9	6	21	0.8	-9	12
Cc1ccc(C2NC(c3ccc(C)cc3)C(C)C(=NO)C2C)cc1 (stereo not drawn)	0.5	51*	93*	0.1	2	-2
CCOc1ccccc1C(=O)NCCCN1CCN(CCCNC(=O)c2ccccc2OCC)CC1	1.2	-19	-4	1	·	·
Cc1ccc(Cl)cc1N1CCN(C(=O)CN(C2CCCCC2)S(C)(=O)=O)CC1	·	·	·	·	8	-3
CCCOc1ccc(N2CC(C(=O)Nc3ccccc3F)CC2=O)cc1 (stereo not drawn)	0.6	41	3	1	9	-8
CCCCCC1CC(=O)N(Cc2ccc(Cl)cc2)C(=O)N1 (stereo not drawn)	1.4	-37	40	0.6	6	-7
CCOC(=O)CNc1nc(C#N)nc(N2CCOCC2)n1	1	-3	-5	1	8	-8
CCc1ccc(NC(=O)c2noc3c2CCc2ccccc2-3)cc1	2.1*	-112	4	1	16	-17
CCc1nnc(NCn2nc(C)cc2C)s1	1	2	18	0.8	5	-3
O=C(Cc1c[nH]c2ccccc12)N1CCc2ccccc21	0.2	77*	92*	0.1	4	-2
O=C(NC(O)C(=O)c1cccs1)c1cccnc1 (stereo not drawn)	1.1	-7	-4	1	-6	9
CC(=O)NC1(c2nnnn2CCOC(=O)Nc2ccc(Cl)cc2)CCCCC1	0.3	71*	95*	0.1	-13	12
Cc1ccc(C)c(S(=O)(=O)Nc2ccc3sc(C)nc3c2)c1	·	·	·	·	-6	7
Cn1c(SCc2cccc3ccccc23)nnc1-c1ccco1	1.4	-40	83*	0.2	-1	4
CN1/C(=C\C(=O)COc2ccc3c(c2)OCO3)C(C)(C)c2ccccc21	0.1	87*	24	0.8	-2	1
Cc1onc(-c2ccccc2)c1C(=O)Nc1ccc2c(C)cc(=O)oc2c1	0.6	40	15	0.8	·	·
O=C(C1=C(O)C(=O)N(Cc2ccco2)C1c1cccnc1)c1cc2ccccc2o1 (stereo not drawn)	0.8	25	-5	1	-3	2
COC(=O)CC1Oc2ccc(C)cc2NC1=O (stereo not drawn)	0.9	13	25	0.8	0	-1
CC1CCCCN1CCNC(=O)C1CCN(S(=O)(=O)c2cccc3cccnc23)CC1 (stereo not drawn)	0.9	8	17	0.8	-2	2
CC(=O)c1cccc(OCCN2C(=O)NC(C)(C)C2=O)c1	0.5	50*	34	0.7	0	0
O=C(Nc1nccs1)c1ccc(NC(=O)c2ccco2)cc1	0.5	51*	20	0.8	3	-4
Cc1snc(S(=O)(=O)/C(C#N)=N\Nc2ccccc2)c1C#N	0.1	92*	30	0.7	9	-8
Cc1cccc(-n2ccnc2SCC(=O)Nc2nccs2)c1C	0.5	47	53*	0.5	1	-1
O=C(CSc1nc2ccsc2c(=O)n1NC(=O)c1ccccc1)NCc1ccco1	0.4	64*	60*	0.4	6	-4
CC(C)Cc1nc(NCCN2CCOCC2)c(C#N)c2c1COC(C)(C)C2	0.2	79*	88*	0.1	-6	6
CC1CCC(NC(=O)COc2ccccc2C(N)=O)CC1 (stereo not drawn)	1.1	-8	21	0.8	-7	9

Source: PubChem
